Shown are actives, neighbours in structure and some others; about 0.55% of the full set was active somewhere.
TRPV1 PAM: potentiators of human vanilloid receptor 1 (TRPV1). Q8NER1. TRPV1-expressing cells, Fluo-8 calcium influx, capsaicin EC20 potentiation. potentiation, % at 8.33 µM. 320,000 tested, 0.02% active. AID 540277; in the data active means potentiation above about 80%; inconclusive means between about 30% and that limit; further: 0% is about no effect
Target sequence (Q8NER1 whole entry, looked up): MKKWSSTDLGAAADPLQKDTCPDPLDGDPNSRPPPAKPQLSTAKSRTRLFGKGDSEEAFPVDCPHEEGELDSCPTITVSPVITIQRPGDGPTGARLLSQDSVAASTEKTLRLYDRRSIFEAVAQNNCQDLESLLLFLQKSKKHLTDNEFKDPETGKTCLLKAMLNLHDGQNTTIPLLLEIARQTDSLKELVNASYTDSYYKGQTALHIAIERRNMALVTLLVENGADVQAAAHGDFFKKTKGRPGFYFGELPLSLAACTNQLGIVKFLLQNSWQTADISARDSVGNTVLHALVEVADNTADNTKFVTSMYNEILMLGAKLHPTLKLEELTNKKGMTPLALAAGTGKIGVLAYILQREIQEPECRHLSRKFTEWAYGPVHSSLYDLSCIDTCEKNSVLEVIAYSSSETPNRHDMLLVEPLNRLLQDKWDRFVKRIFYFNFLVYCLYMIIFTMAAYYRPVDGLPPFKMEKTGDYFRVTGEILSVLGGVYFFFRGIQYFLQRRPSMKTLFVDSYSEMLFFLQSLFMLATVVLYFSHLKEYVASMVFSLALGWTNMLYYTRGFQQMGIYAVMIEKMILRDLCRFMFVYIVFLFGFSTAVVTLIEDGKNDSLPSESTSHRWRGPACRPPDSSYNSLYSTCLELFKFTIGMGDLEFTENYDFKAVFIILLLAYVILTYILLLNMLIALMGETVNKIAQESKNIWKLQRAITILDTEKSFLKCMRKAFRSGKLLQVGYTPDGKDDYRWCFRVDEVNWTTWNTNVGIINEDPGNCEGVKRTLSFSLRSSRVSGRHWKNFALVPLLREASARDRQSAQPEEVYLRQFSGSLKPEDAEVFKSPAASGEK
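Fluo-8 calcium influx in TRPV1-expressing cells, kinetic read (ex 480/em 520 nm). Compound added and read 3 min for agonist activity, followed by capsaicin at EC20 final and 2 min further read for enhancement.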
AT treatment: candidate therapy for ataxia-telangiectasia; Potency, µM (titrated, usually from 57.5 µM), without a hit: at the top dose activation, hits mostly activators; AID 485349; F2112 A-T fibroblasts, KAP-1 phosphorylation AlphaLISA; neocarzinostatin DNA damage 30 min before lysis; 320,000 tested, 0.19% active; further: potency means the concentration at half of the fitted maximal effect; % of control where 0% means no effect; nearly all actives have a fitted effect of over 45% in size
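hTERT-immortalized A-T patient fibroblasts (F2112), 500 cells/well in OPTI-MEM, 1% FBS, got compounds for 60 min, then NCS for 30 min at 37C. Lysates were then assayed for phospho-KAP-1 by AlphaLISA (anti-pKAP1 donor, anti-KAP1 acceptor beads), 6 hr at 25C.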
TRPV1 agonist: human TRPV1 agonism; activation, % at 8.33 µM; 320,000 tested, 0.19% active; Q8NER1; AID 540275; TRPV1-expressing cells, Fluo-8 calcium influx, agonist mode; in the data active means activation above about 80%; inconclusive means between about 30% and that limit; further: 0% is about no effect
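Fluo-8 calcium influx in TRPV1-expressing cells, kinetic read (ex 480/em 520 nm). Compound added and read 3 min for agonist activity, followed by capsaicin at EC20 final and 2 min further read for enhancement.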
IMPase Li inh: cell-permeable IMPase inhibitors with lithium potentiation; CHO-M1 cells, IP1 TR-FRET (IP-One), carbachol + lithium; Potency, µM (series often up to 59.4 µM), without a hit: at the highest dose activity, negative = IMPase inhibition, most hits filed as inhibitors; 210,000 tested, 0.35% active; AID 1457;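 further: IP1 builds up when IMPase is blocked and the TR-FRET signal falls; potency means the concentration at half of the fitted maximal effect; plate controls were basal vehicle for no effect and high inhibitor control for full effect; nearly all actives have a fitted effect of over 50% in size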
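Readout is a homogeneous TR-FRET IP1 immunoassay (Ex 320, Em 665 and 620), where raised cytosolic IP1 lowers signal. Cells were CHO-M1 treated 30 min at 37C with test compounds plus a little lithium; AC50 values came from Hill-equation fitting.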
Numbers without * were called inactive; ? = inconclusive; . = no result given; [ ] = dose if it differs, or a comment. Unless noted, the call rests on the fitted dose curve; in most records, active means well fitted curve in the direction sought with a large enough effect; inconclusive means small, poorly fitted or top-dose-only effect, or another doubt; inactive means no such curve, though single readings can be large; an effect the other way counts as inactive or inconclusive.

SMILES	TRPV1 PAM	AT treatment	TRPV1 agonist	IMPase Li inh
COc1cc(/C=N/NC(=O)C2COc3ccccc3O2)ccc1O (centres undefined)	-18	1%	14	.
Cc1ccc(Cn2ccc(NC(=O)c3cc(-c4ccc5c(c4)OCO5)on3)n2)cc1	-18	-4%	2	11µM*
CC(=O)n1c2ccccc2c2ccccc21	8	-3%	-1	-6%[38.3 µM]
COC(=O)C1=C(C(=O)OC)[C@@H]2N(Cc3ccccc3)c3ccccc3[C@@]23C[C@@H](C(=O)OC)N(S(=O)(=O)c2ccc4c(c2)OCCN4C)C3=N1	.	.	.	10%
O=C(CNc1cccc(C(F)(F)F)c1)N/N=C/c1cccc(Br)c1	5	-1%	11	1%
c1ccc(Cc2nn3c(C4COc5ccccc5O4)nnc3s2)cc1 (centres undefined)	0	2%	?	10%
N#C/C(=C\NC(=S)c1ccncc1)c1nc2ccccc2s1	.	.	.	-19%
CN1CCc2nc(N)nc(-c3nc(N)nc4c3CN(C)CC4)c2C1	.	.	.	-8%
S=c1nc(-c2ccccc2)n(Cc2ccco2)c2c1CCCC2	-5	.	9	13µM*
S=C1SCN(C2CCCCCCCCCCC2)CN1C1CCCCCCCCCCC1	.	.	.	19%
Cc1ccc(NC(=O)CSc2nc3ccccc3c(=O)n2Cc2cccs2)cc1	-5	4%	27	13µM*
COC(=O)C1=C(C(=O)OC)[C@@H]2Nc3ccccc3[C@@]23C[C@@H](C(=O)OC)N(S(=O)(=O)c2cccs2)C3=N1	.	.	.	-5%
O=C(C1CCCN(Cc2ccccc2F)C1)N1CCc2ccccc2C1 (centres undefined)	-7	40µM*	5	.
Nc1ncnc2c1ncn2[C@H]1O[C@@H](C(=O)OCCO)[C@@H](O)[C@H]1O	.	.	.	-5%
CN1CCN(CC(C)(C)NS(=O)(=O)c2ccccc2)CC1	.	17%	.	.
CCC1CCCCN1CC(C)(C)NS(=O)(=O)c1ccccc1 (centres undefined)	-51	35µM*	1	.
Cc1ccc(-n2nnnc2SCC(=O)NC(=O)Nc2ccc3c(c2)OCCO3)cc1	2	-4%	1	14%[38.3 µM]
O=C(C1=C(O)C(=O)N(Cc2ccco2)C1c1cccnc1)c1cc2ccccc2o1 (centres undefined)	1	-11%	-1	8.9µM*
CCN(CC)CCOC(=O)c1ccc([N+](=O)[O-])cc1	23	35µM*	-3	.
CC1=NOC(=O)/C1=C\c1ccc(-c2cccc(Cl)c2)o1	4	-11%	13	10%[38.3 µM]
Clc1ccc(CSc2ncnc3c2ncn3[C@@H]2CCCCO2)cc1	.	.	.	0%
Cc1ccc(C(=O)N2CCC3(CC2)Oc2ccc(F)cc2C(=O)C32CC(c3cccnc3)=NO2)s1 (centres undefined)	-7	40µM*	?	.
Nc1c(C(=O)NCc2ccco2)sc2nc(N3CCOCC3)c3c(c12)CCCC3	7	17%	-2	10µM*
COc1ccc(CCNC2=NCCS2)cc1OC	-12	1.3µM*	2	.
O=C(CSc1cccc2cccc(Cl)c12)OCC(=O)N1CCN(C(=O)c2ccco2)CC1	-9	.	-1	10µM*
SMILES	TRPV1 PAM	AT treatment	TRPV1 agonist	IMPase Li inh
CCC(=O)Nc1ccc(-c2cc(-c3ccccc3)nc(-c3ccc(NC(=O)CC)cc3)n2)cc1	-7	3%	-2	10µM*
CN(C)/C=C1\C=C2C(=O)c3ccccc3N2C1=O	-21	-5%	93*	.
COc1ccc(CNC(=O)COC(=O)c2cc(-c3cccs3)nc3ccccc23)cc1OC	-19	9%	88*	-23%
Cc1onc(-c2ccccc2)c1C(O)c1ccc(F)cc1 (centres undefined)	-7	32µM*	7	.
Fc1ccc(Nc2ncnc3sc4c(c23)CCC4)cc1	7	-1%	81*	29%[38.3 µM]
N#CCN1C(=O)C(=O)N(Cc2cccc(Cl)c2)C1=O	-9	0.71µM*	-1	.
NC(=O)[C@@H]1CC2(CC(c3cccc(NC(=O)CC(c4ccccc4)c4ccccc4)c3)=NO2)CN1C(=O)COc1ccc(Cl)cc1 (some centres undefined)	-3	35µM*	-1	.
C[C@H](CN(C)C)C(=O)c1ccccc1C(=O)O	.	.	.	-3%
C#CCOCCOCCOCCNc1nc(N2CCN(C(=O)[C@H](CCC(=O)O)n3cc(C(N)CO)nn3)CC2)nc(N2CCN(C(=O)[C@H](CCC(=O)O)n3cc(C(N)CO)nn3)CC2)n1 (some centres undefined)	-13	0%	-1	.
CCNC(=O)COc1ccc(/C=C2\COc3ccccc3C2=O)cc1OC	?	25µM*	-2	.
N#CC(=C(\N)Sc1ccccc1N)/C(C#N)=C(/N)Sc1ccccc1N	.	.	.	8%
CC(=O)C1=C(C)NC(SCC(=O)c2ccccc2)=C(C#N)C1CC(C)C (centres undefined)	-10	3%	7	10µM*
CC(C)CCSc1nc(N2CCOCC2)c2c(c1C#N)CC(C)(C)OC2	-18	10%	91*	.
COc1cccc(N2CCN(c3nc(C)cc(=O)[nH]3)CC2)c1	-11	4%	97*	.
